Test results as given in PubChem BioAssay AID651813 (National Center for Advancing Translational Sciences (NCATS), 2012).
Hit rate of the full screen: of about 2,100 compounds, about 1,100 (52%) were called active. Inconclusive results (about 27%) are left out. The set was probably picked from earlier hits. Some of the results follow. Unmarked numbers belong to inactive results. Calls follow the shape of the dose curve; as a rule, active = well fitted inhibition curve with a large enough effect; inconclusive = small, poorly fitted or top-dose-only effect; inactive = no such curve, though single readings can be large or run the other way.

Biological target: DNA dC->dU-editing enzyme APOBEC-3G (Homo sapiens) (UniProt Q9HC16)
Sequence (Q9HC16 whole entry, looked up): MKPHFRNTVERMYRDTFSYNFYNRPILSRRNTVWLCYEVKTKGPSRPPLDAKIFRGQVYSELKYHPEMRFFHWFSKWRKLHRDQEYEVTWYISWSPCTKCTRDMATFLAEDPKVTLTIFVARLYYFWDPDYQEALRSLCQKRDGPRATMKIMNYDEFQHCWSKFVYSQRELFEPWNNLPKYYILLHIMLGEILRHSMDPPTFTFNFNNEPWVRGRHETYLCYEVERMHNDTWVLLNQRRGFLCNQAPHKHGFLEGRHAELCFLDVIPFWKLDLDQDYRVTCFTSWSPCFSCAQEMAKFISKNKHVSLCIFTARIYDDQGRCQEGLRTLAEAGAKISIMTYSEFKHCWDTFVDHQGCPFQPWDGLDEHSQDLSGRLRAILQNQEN
Test: qHTS for inhibitors of Vif-A3G interactions: Cherry picks counterscreen;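 also: hits raise yellow fluorescence by blocking Vif-driven A3G-eYFP degradation; nearly all actives have a fitted effect of over 70% in size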;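 as to max response: max response given as percent of control signal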
Conditions: HeLa A3G-eYFP + Vif (tagged APOBEC3G with the HIV-1 protein that degrades it), eYFP fluorescence, 24 h
Text: The recent discovery and characterization of host restriction factors, which provide a potent defense to invading retroviruses, has provided new targets for antiviral drug development. APOBEC3G (A3G) and APOBEC3F (A3F) are potent cytidine deaminases that block HIV-1 replication; HIV-1 expresses the Vif protein, which counteracts A3G and A3F by binding to them and inducing their proteasomal degradation. The Vif-A3G and Vif-A3F interactions provide two potential targets for development of small molecules which can interfere with the ability of Vif to degrade A3G or A3F. […] To identify inhibitors that can interfere with Vif mediated degradation of A3G and A3F, we have developed Hela cell lines that stably express A3G or A3F tagged with eYFP at the C-terminal end (A3G-eYFP or A3F-eYFP, respectively) and Vif. In the absence of an inhibitor, Vif induces degradation of A3G-eYFP and A3F-eYFP, and the cells are not fluorescent. In the presence of an inhibitor, it is expected that Vif will be unable to degrade A3G-eYFP and/or A3F-eYFP, resulting in an increase in yellow fluorescence. In this counterscreen assay, Vif A3G was screened against the cherry picks ordered from the MLSMR. NIH Chemical Genomics Center [NCGC] NIH Molecular Libraries Probe Centers Network [MLPCN] MLPCN Grant: MH093245 Assay Submitter (PI): Vinay Pathak, National Cancer Institute
A3G-Vif cells were harvested from T225 flask and resuspended in phenol free OPTI-MEM medium with 5% FBS. Then 5 uL of 140,000 cells/mL resuspended cells was dispensed into each well of low base Aurora COC 1,536-well plates (black walled, clear bottom) using a Multidrop Combi dispenser. After overnight culture at 37 deg C with 5% CO2, a total of 23 nL of compounds at 5 selected concentrations from the NPC or positive control (2 mM stock of MG132) in DMSO was transferred to each well of the assay plate using a pintool (Kalypsys, San Diego, CA), and the plates were further incubated at 37 deg C with 5% CO2 for 24 hours. After that, the plates were measured on Acumen Explorer (TTP Lab Tech). The fluorescence was detected by 488 nm/Ex and […].
Potency is read from the fitted curve at half-maximal effect.

Row | Compound | Potency | max response [%]
1 | CN(C)CCOc1ccc2c(c1)C(=O)C(=Cc1ncc([N+](=O)[O-])n1C)C2 | 8.86 µM (active) | –
2 | O=C(Nc1ccc2c(c1)OCCO2)C(=O)c1c[nH]c2ccccc12 | 6.27 µM (active) | –
3 | Cc1[nH]c2ccccc2c1/C=C/c1ccc2ccccc2n1 | 16.4 µM (active) | –
4 | Cc1[nH]c2ccccc2c1/C=C/C(=O)c1ccccc1 | 18.4 µM (active) | –
5 | CCS(=O)(=O)N1N=C(c2ccc(C)cc2)CC1c1cc2ccc(OC)cc2nc1Cl (configuration not stated) | – | -6.38
6 | O=C(Nc1ccc(Cl)cc1)Nc1ccon1 | – | -27.2
7 | CC(C)CN(CC(C)C)c1ccc(/C=C/c2ccnc3ccccc23)cc1 | 16.4 µM (active) | –
8 | N#Cc1c(C(F)(F)F)cc(-c2ccccc2)nc1SCc1nc(N)nc(N2CCOCC2)n1 | 2.91 µM (active) | –
9 | O=C(O)c1cccc(-c2ccc(/C=N/Nc3ccc([N+](=O)[O-])cc3)o2)c1 | 14.6 µM (active) | –
10 | Cc1cnc(NC(=O)CC(C)c2ccccc2)s1 (configuration not stated) | 5.59 µM (active) | –
11 | COc1cc(/C=C(\C#N)c2nc3ccccc3s2)ccc1OCC(=O)Nc1ccccc1 | 15.8 µM (active) | –
12 | CC(=O)N/N=C/c1cc(C(C)C)cc(/C=N/NC(C)=O)c1O | 18.4 µM (active) | –
13 | CCN1CCc2nc3sc(C(=O)c4ccccc4)c(N)c3cc2C1 | 18.4 µM (active) | –
14 | O=C1CC(c2ccccc2F)c2cc3c(cc2N1)CCC3 (configuration not stated) | 2.8 µM (active) | –
15 | CN(C)c1ccc2ccc3cccc4ccc1c2c34 | 13 µM (active) | –
16 | CCCCCn1c(=O)[nH]c2cc(C(=O)Nc3cc(OC)cc(OC)c3)ccc2c1=O | – | -23.9
17 | N=c1n(CC(=O)c2ccc([N+](=O)[O-])cc2)c2ccccc2n1Cc1ccccc1 | 20.6 µM (active) | –
18 | COc1cc(OC)c(/C=C/c2ccc3ccccc3[n+]2C)c(OC)c1 | 20.6 µM (active) | –
19 | CN(C)c1ccc(/C=C2\SC(N3CCCCC3)=NC2=O)cc1 | 20.6 µM (active) | –
20 | O=C(/C=C/c1ccc([N+](=O)[O-])o1)NNC(=O)c1ccc(F)cc1 | 7.9 µM (active) | –
21 | Cc1ccc(Nc2nc(Cl)c(C=O)s2)cc1Cl | 13 µM (active) | –
22 | CC(=O)Nc1cccc(-c2ccnc3c2CC(C(=O)Nc2ccc4c(c2)OCO4)O3)c1 (configuration not stated) | 1.25 µM (active) | –
23 | COc1ccc2c(c1)/C(=C\c1cccc(/C=C3/C(=O)Nc4ccc(OC)cc43)n1)C(=O)N2 | – | -72.2
24 | CN(C)c1ccc(/C=C2\Oc3ccc(C#Cc4cccc(N)c4)cc3C2=O)cc1 | 17.7 µM (active) | –

Row | Compound | Potency | max response [%]
25 | Cc1cccc(Cn2c(=O)n(CCCC(=O)NCc3ccco3)c(=O)c3ccccc32)c1 | 14 µM (active) | –
26 | O=Cc1sc(Nc2ccccc2)nc1Cl | 20.6 µM (active) | –
27 | O=C(N/N=C/c1ccc2c(c1)OCO2)c1cccc2ccccc12 | 9.94 µM (active) | –
28 | CN(C)c1ccc(/C=C/c2nc3ccccc3c(=O)n2CCO)cc1 | 20.6 µM (active) | –
29 | COc1cc(C(=O)N/N=C/C2CC=CCC2)cc(OC)c1OC (configuration not stated) | – | -11.5
30 | CCC(C)Sc1cc(-c2nc3ccccn3c2NC2CCCCC2)ccc1OC (configuration not stated) | – | 6.89
31 | Cc1ccc(CSc2nc(-c3ccc(C(C)(C)C)cc3)nc3cc(=O)[nH]n23)cc1 | – | 28.6
32 | O=C(Cc1ccccc1)NCc1ccc(-n2cccc2)cc1 | 1.4 µM (active) | –
33 | N#Cc1cc2ccccc2nc1SCC(=O)Nc1ccccc1N1CCOCC1 | – | -5.1
34 | COc1ccc(C2C(C#N)=C(N)Oc3cc(N)ccc32)cc1OC (configuration not stated) | 9.94 µM (active) | –
35 | CN(NC(=O)c1ccccc1)c1nc2ccccc2nc1C(F)(F)F | 3.53 µM (active) | –
36 | c1cncc(-c2nc(NCc3cccs3)c3ccccc3n2)c1 | – | -5.92
37 | COC(=O)c1ccc(Oc2cc(C)nc(SC)n2)cc1 | 8.86 µM (active) | –
38 | N#Cc1cc2ccccc2nc1SCc1ccccn1 | 23.1 µM (active) | –
39 | CN1CCN(c2nc3ccccc3nc2NS(=O)(=O)c2ccc(Br)cc2)CC1 | – | -6.45
40 | O=C(Nc1ccccc1OC(=O)c1ccccc1)c1ccccc1 | 17.7 µM (active) | –
41 | Cc1ccccc1N1C(=O)c2cccc3c(N(C)CCO)ccc(c23)C1=O | 4.61 µM (active) | –
42 | Clc1ccc(/C=N/NC2=Nc3cccc4cccc2c34)cc1 | 20.6 µM (active) | –
43 | O=Cc1s/c(=N\S(=O)(=O)c2ccccc2)n(CCCCl)c1Cl | 8.2 µM (active) | –
44 | COc1cc(/C=C2\SC(=S)N(Nc3ncc(C(F)(F)F)cc3Cl)C2=O)ccc1O | 20.6 µM (active) | –
45 | Cc1ccccc1OCCc1c(C)[nH]c(=S)[nH]c1=O | 2.5 µM (active) | –
46 | COc1ccc(OC)c(NS(=O)(=O)c2ccc(Cl)s2)c1 | 12.5 µM (active) | –
47 | COc1ccc(-c2nnc(NC(=O)c3ccc([N+](=O)[O-])o3)o2)c(OC)c1 | – | -27.9
